The source of these data is PubChem BioAssay (NCI).

This is part of a sample that, as a whole, favours compounds with a hit. Of some 83,000 tested, about 20% had one in any assay.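 Values shown are percent growth following 48 h exposure of cells in 96-well plates to a single concentration of compound; below 10 was considered active.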 Values without a mark were called inactive. Calls of active or inactive are those of the source.

Holding throughout (assay): NCI-60 one-dose screen, 48 h (100 = growth as untreated, 0 = no growth, -100 = all killed)
In assay [1] the test system is DU-145 prostate. The note with it: 10 µM unless noted.
Assay [2] deals with K-562 leukemia. The note with it: 10 µM unless noted.
Assay [3] deals with MALME-3M melanoma. The conditions noted are these: 10 µM unless noted.
The subject of assay [4] is MDA-MB-231 breast. The note with it: 10 µM unless noted.
The subject of assay [5] is RXF 393 renal. The note with it: 10 µM unless noted.
Assay [6] has as its system SF-268 CNS. The note with it: 10 µM unless noted.
Assay [7] deals with SF-295 CNS. The conditions noted are these: 10 µM unless noted.
Assay [8] has as its system SF-539 CNS. The conditions noted are these: 10 µM unless noted.
For assay [9], the system named is UACC-257 melanoma. The conditions noted are these: 10 µM unless noted.
Assay [10] concerns HCT-15 colon. The note with it: 10 µM unless noted.
For assay [11], the system named is HT29 colon. The conditions noted are these: 10 µM unless noted.
Assay [12] has as its system SNB-75 CNS. The conditions noted are these: 10 µM unless noted.
In assay [13] the test system is SNB-19 CNS. The note with it: 10 µM unless noted.
Assay [14] relates to U251 CNS. The note with it: 10 µM unless noted.
Assay [15] relates to PC-3 prostate. The note with it: 10 µM unless noted.
For assay [16], the system named is UACC-62 melanoma. The note with it: 10 µM unless noted.
In assay [17] the test system is LOX IMVI melanoma. The conditions noted are these: 10 µM.
In assay [18] the test system is SK-MEL-28 melanoma. The conditions noted are these: 10 µM unless noted.
In assay [19] the test system is SK-MEL-5 melanoma. The note with it: 10 µM unless noted.
Assay [20] has as its system M14 melanoma. The note with it: 10 µM unless noted.

With `Cn1c(-c2ccccc2)c(/C=C/C2=[N+](C)c3ccccc3C2(C)C)c2ccccc21`, the growth was 20.2% in assay [1]; 6.23% (active) in assay [2]; -6.21% (active) in assay [3]; 15.6% in assay [4]; 35.2% in assay [5]; 18% in [6]. In addition, the growth was 11.8% in assay [7]; 11.9% in assay [8]; -51.5% (active) in [9]; 38.9% in assay [10]; 0.701% (active) in assay [11]; 20.6% in assay [12]. For the same compound, the growth in assay [13] was 18.5%; in [14], 8.73% (active); in [15] it was 8.69% (active); in assay [16] it was -3.73% (active); in [17] it was 14.8%; in assay [18], 22.5%.
Turning to `N#CCc1cccc2ccccc12`, the growth in assay [1] was 123%; in [2], 103%; in assay [3] it was 110%; in assay [4], 103%; in [5] it was 114%; in [6] it was 116%. Also, the growth in assay [7] was 123%; in assay [8], 101%; in assay [9], 105%; in [10], 100%; in assay [11], 96%; in [13] it was 110%. For the same compound, the growth in [15] was 90.9%; in assay [19], 104%; in assay [16], 111%; in assay [17], 108%; in assay [18] it was 94.7%.
With `O=[N+]([O-])c1ccc(Oc2ccccc2Cl)c([N+](=O)[O-])c1`, the growth in [1] is 89%; in assay [2], 17.4%; in assay [3], 85.5%; in [4], 75.5%; in [5], 86.7%; in assay [6] it was 84.9%. Also, the growth in [7] is 102%; in assay [8] it was 94.6%; in [9], 89.8%; in assay [10], 77%; in assay [11], 90.2%; in [12], 83.2%. Further, the growth in assay [13] is 95.7%; in [14] it was 88.4%; in assay [15], 97.1%; in assay [19], 95.1%; in [17] it was 44.2%.
For `Oc1ccc2ccccc2c1N=Nc1nccs1`, the growth in [1] is 20.5%; in [2], 10.4%; in [3] it was 29.2%; in assay [4], 28.8%; in assay [5] it was 47.3%; in assay [6] it was 1.32% (active). Also, the growth in assay [7] is 31.4%; in assay [8], 15.2%; in assay [9], 66%; in assay [10] it was 24%; in assay [11] it was 34.7%; in [12], 43.3%. In addition, the growth in [13] was 74.2%; in assay [14], 4.79% (active); in assay [15] it was 35.4%; in assay [19], 74.7%; in [16] it was 0.0083% (active); in assay [17], 5.25% (active). Moreover, the growth in assay [18] was 38.1%.
Consider `COc1cccc2c1C(=O)c1c(O)c3c(c(O)c1C2=O)C[C@@](O)(C(=O)CO)C[C@@H]3OC1CC(OC(C)=O)C(OC(C)=O)C(C)O1` (some centres undefined), for which the growth is -50.9% (active) in [1]; -34.2% (active) in [2]; -83% (active) in [3]; 9.19% (active) in [4]; -31.3% (active) in assay [5]; -22.3% (active) in assay [6]. In addition, the growth in [7] is -30.2% (active); in assay [8] it was -34.4% (active); in assay [9], -27.7% (active); in [11], -59% (active); in assay [12], -30.9% (active); in assay [13] it was -8.8% (active). Further, the growth in assay [14] was -42.9% (active); in assay [15], 5.51% (active); in [19], -100% (active); in assay [16] it was -87.8% (active); in assay [17], -75.4% (active); in [18], -8.16% (active).
In the case of `CC(O)C(O)C(O)C(O)C(O)C(=O)NNc1ccccc1` (centres undefined), the growth in [1] was 96.4%; in assay [2] it was 67.7%; in [3], 105%; in [4] it was 81.1%; in assay [5], 119%; in [6] it was 87.4%. Also, the growth was 86.4% in [7]; 92.7% in [8]; 100% in assay [9]; 78.6% in assay [10]; 104% in assay [11]; 82.6% in [12]. For the same compound, the growth was 97.1% in assay [13]; 97.6% in assay [14]; 86.3% in assay [15]; 107% in assay [19]; 30.5% in assay [16]; 48.1% in assay [17]. In addition, the growth in assay [18] was 103%.
Turning to `OC(c1cc(C23CC4CC(CC(C4)C2)C3)nc2c(Cl)cc(Cl)cc12)C1CCCCN1` (centres undefined), the growth in [1] was -93.6% (active); in [2] it was -67% (active); in assay [3], -16.3% (active); in assay [4] it was -62.2% (active); in assay [5] it was -91.4% (active); in assay [6], -86.9% (active). For the same compound, the growth in assay [8] was -76.9% (active); in [9] it was -69.1% (active); in assay [20], -85.6% (active); in [10], -65.7% (active); in assay [11], -89.8% (active); in assay [12] it was -82% (active). The growth in [13] is -58.4% (active); in assay [14], -88.5% (active); in assay [15], -84.5% (active); in [19], 9.05% (active); in assay [16] it was -44.1% (active); in [17], -51.2% (active). Further, the growth in assay [18] was -79.8% (active).
As to `Cc1cc(=O)oc2cc(O)cc(O)c12`, the growth in assay [1] was 103%; in assay [2] it was 102%; in assay [3], 90%; in assay [4], 89.8%; in [5] it was 114%; in [6] it was 97.7%. Besides, the growth was 103% in [7]; 92.4% in assay [8]; 108% in [10]; 107% in [11]; 98.2% in [12]; 104% in [13]. In addition, the growth in assay [14] is 107%; in [15], 100%; in [19], 99.5%; in assay [16], 102%; in [17] it was 97.9%; in assay [18] it was 101%.
As to `CC12CCC(O)CC1=CCC1C2CCC2(C)C3=NN=CC3CC12` (centres undefined), the growth is 122% in assay [1]; 61.1% in assay [2]; 98% in [3]; 103% in assay [4]; 102% in assay [5]; 105% in assay [6]. Further, the growth in [8] is 106%; in assay [9] it was 103%; in assay [20], 99.7%; in assay [10] it was 95.1%; in assay [11], 99%; in [12], 93.7%. The growth in assay [13] was 103%; in [14], 101%; in assay [15] it was 103%; in assay [19] it was 96.4%; in assay [16] it was 92.5%; in assay [17], 100%. In assay [18], the growth is 103%.
